The test system of assay [1] is Human papillomavirus type 1a protein E7 (residues 44-93). Briefly: small molecules binding HPV E7 44-93 – biochemical, small-molecule microarray, residues 44-93, 635 nm fluorescence, primary screen (AID 1108).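 Note: E7 fragment applied at 1 µg/mL in TBST for 1 h at 4 C; score combines spot fluorescence with its signal to noise ratio.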 Particulars: fluorescence 635 nm, higher = more signal.
A short description of assay [2]: hepatitis C replication reporter changes, two-sided – Huh7 cells, luciferase reporter, HCV replication inhibitor project, primary screen (AID 1109).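 Note: huh7 hepatoma cells harbouring a luciferase neomycin HCV replicon reporter; luciferase luminescence as measure of HCV replicon replication; test concentration not given here.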 Conditions: Huh7 HCV replicon luciferase reporter, 48 h; higher = more signal.
In assay [3] the target is Left-right determination factor 2 (Homo sapiens) (UniProt O00292). Briefly: small molecules binding LEFTY2 protein – biochemical, small-molecule microarray, 635 nm fluorescence scan, primary screen (AID 1110). Conditions: higher = more signal.
Assay [4] concerns the target Calmodulin-1 (Homo sapiens) (UniProt P0DP23). Briefly: small molecules binding calmodulin-1 with EGTA – biochemical, small-molecule microarray, Cy5-labelled CALM1, profiling panel (AID 1111).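 Note: labelled calmodulin applied in Tris saline Tween buffer holding calcium plus EGTA and DTT.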 Conditions: Cy5-CALM1 binding fluorescence, higher = more signal.
Assay [5] has the same target. In words: small molecules binding Ca-loaded calmodulin-1 – biochemical, small-molecule microarray, Cy5-labelled CALM1, plus calcium, artefact control for SMM control-protein annotation, profiling panel (AID 1112).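 Note: score merges spot fluorescence with signal to noise from triplicate slides.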 Particulars: Cy5-CALM1 binding fluorescence, higher = more signal.
The nature of assay [6]: probe aWnt5a binding to arrayed compounds – biochemical, biotinylated probe, 635/667 nm fluorescence, primary screen (AID 1113).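 Note: score merges 667 nm fluorescence intensity with signal-to-noise per printed feature.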 Conditions: small-molecule microarray, higher = more signal.
Assay [7] in a line: probe aShh binding to arrayed compounds – biochemical, biotinylated probe, 635/667 nm fluorescence, primary screen (AID 1114).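 Note: probe is biotin-labelled aShh protein from a stem cell growth factor screen; measures binding of labelled protein to compounds printed on the slide; score merges feature fluorescence at 667 nm with signal-to-noise.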 Particulars: small-molecule microarray, higher = more signal.
Assay [8] is described as follows: probe aNog binding to arrayed compounds – biochemical, biotinylated probe, 635/667 nm fluorescence, primary screen (AID 1115).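 Note: probe is biotinylated aNog protein used at 0.15 µg/mL for 1 h at 4 C; z-score combines 667 nm fluorescence of each spot with its signal to noise.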 Conditions: small-molecule microarray, higher = more signal.
Assay [9] deals with Torsin-1A-interacting protein 1 (Homo sapiens) (UniProt Q5JTV8). In words: compound microarray binding of lysate hLAP1 – cell lysate, small-molecule microarray, COS7 lysate, 635/667 nm fluorescence, primary screen (AID 1116). Particulars: 635 nm fluorescence, higher = more signal.
The target of assay [10] is Alpha-bungarotoxin (Bungarus multicinctus) (UniProt P60615). Briefly: compounds binding labelled alpha-BTX control protein – biochemical, small-molecule microarray, Alexa647 label, 635/667 nm fluorescence, artefact control for SMM control protein annotation, profiling panel (AID 1117). Particulars: alpha-BTX-A647 binding fluorescence, higher = more signal.
Another assay addresses Albumin (Bos taurus) (UniProt P02769). Briefly: compounds binding labelled BSA control protein – biochemical, small-molecule microarray, Alexa647 label, 635/667 nm fluorescence, artefact control for SMM control protein annotation, profiling panel (AID 1118).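 Note: score merges 667 nm emission intensity and signal-to-noise per printed compound spot.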 Conditions: BSA-A647 binding, fluorescence 635 nm, higher = more signal.
The nature of assay [11]: probe aXIP binding to arrayed compounds – biochemical, NeuroSMM set, 635/667 nm fluorescence, primary screen (AID 1119).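 Note: probe is the protein aXip251-270 applied at 1 µg/mL to compound-printed slides; binding of probe to printed compounds measured as 667 nm fluorescence plus signal to noise.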 Particulars: small-molecule microarray, higher = more signal, called active from +8 up or from −8 down.
A short description of assay [12]: probe aNOTCH3 binding on compound microarray – biochemical, small-molecule microarray, 635/667 nm fluorescence, primary screen (AID 1120).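 Note: probe is a biotin-tagged antibody raised against NOTCH3 rather than NOTCH3 protein; score merges spot fluorescence near 667 nm with spot signal to noise.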 Particulars: higher = more signal.
A short description of assay [13]: probe aNOTCH2 binding on compound microarray – biochemical, small-molecule microarray, 635/667 nm fluorescence, primary screen (AID 1121).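 Note: score merges feature fluorescence read at 667 nm with its signal to noise.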 Conditions: higher = more signal.
The target in assay [14] is Carbonic anhydrase 2 (Homo sapiens) (UniProt P00918). Briefly: compounds binding carbonic anhydrase 2 – biochemical, small-molecule microarray, Alexa647-labelled CAII, profiling panel (AID 1122). Conditions: CAII-A647 binding fluorescence, higher = more signal.
A short description of assay [15]: COS7 lysate on small-molecule microarray, probe aHis, 635 nm (AID 1123).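 Note: z-score combines 667nm fluorescence intensity with signal-to-noise per printed compound spot.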 Conditions: COS7 cell lysate, fluorescence, higher = more signal.
Assay [16] in a line: probe aLAP1 signal on lysate-treated microarray – cell lysate, small-molecule microarray, COS7 lysate, primary screen (AID 1124).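 Note: lysate comes from COS7 cells expressing LAP1 and is applied at 0.3 µg/mL; score merges spot fluorescence near 667 nm with signal-to-noise over triplicate slides.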 Conditions: probe aLAP1, fluorescence, higher = more signal.
The next assay relates to Sam68 (KHDRBS1). In words: compounds binding KHDRBS1 protein – biochemical, small-molecule microarray, 635 nm fluorescence, primary screen (AID 1125).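 Note: score merges 667 nm channel intensity with signal to noise over triplicate slides.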 Particulars: higher = more signal.
For assay [17], the system named is Chordin-like protein 2 (CHRDL2). Briefly: compounds binding chordin-like 2 – biochemical, small-molecule microarray, 635 nm fluorescence, primary screen (AID 1126).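 Note: printed compound slides probed with Chrdl2 protein at 4 µg/mL for 1 h at 4 C; score merges 667 nm emission intensity with signal to noise over three replicate slides.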 Particulars: fluorescence 635 nm, higher = more signal.
For assay [18], the target named is Concanavalin-A (Canavalia ensiformis) (UniProt P02866). Briefly: compounds binding concanavalin A lectin – biochemical, small-molecule microarray, Alexa647 label, 635 nm, artefact control for SMM control protein annotation, primary screen (AID 1127).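 Note: z combines 667 nm emission intensity with signal-to-noise across three replicate slides.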 Particulars: ConA-A647 binding fluorescence, higher = more signal.

The values below come from PubChem BioAssay.

Each structure is given as a SMILES string. Calls of active or inactive are those of the source.

Chain of Alpha-bungarotoxin (Bungarus multicinctus) (P60615 whole entry, looked up): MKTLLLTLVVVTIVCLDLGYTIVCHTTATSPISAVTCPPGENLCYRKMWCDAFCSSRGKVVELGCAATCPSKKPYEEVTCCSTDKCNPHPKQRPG
Chain of Albumin (Bos taurus) (P02769 whole entry, looked up): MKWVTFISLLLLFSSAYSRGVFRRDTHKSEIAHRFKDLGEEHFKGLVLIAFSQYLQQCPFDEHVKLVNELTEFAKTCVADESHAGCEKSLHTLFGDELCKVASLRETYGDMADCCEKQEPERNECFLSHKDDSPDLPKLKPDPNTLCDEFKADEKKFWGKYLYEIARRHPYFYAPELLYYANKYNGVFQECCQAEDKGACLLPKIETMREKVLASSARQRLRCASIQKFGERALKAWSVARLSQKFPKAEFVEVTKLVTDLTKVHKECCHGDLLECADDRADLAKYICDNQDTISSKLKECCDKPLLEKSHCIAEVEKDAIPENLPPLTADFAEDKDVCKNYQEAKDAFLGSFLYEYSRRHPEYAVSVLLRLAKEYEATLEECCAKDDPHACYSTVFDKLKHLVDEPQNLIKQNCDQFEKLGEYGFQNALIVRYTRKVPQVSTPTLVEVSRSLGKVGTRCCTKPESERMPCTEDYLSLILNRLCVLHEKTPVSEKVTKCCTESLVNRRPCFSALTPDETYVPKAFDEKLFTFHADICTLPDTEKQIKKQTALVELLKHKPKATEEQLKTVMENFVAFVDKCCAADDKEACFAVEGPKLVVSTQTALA
Chain of Concanavalin-A (Canavalia ensiformis) (P02866 whole entry, looked up): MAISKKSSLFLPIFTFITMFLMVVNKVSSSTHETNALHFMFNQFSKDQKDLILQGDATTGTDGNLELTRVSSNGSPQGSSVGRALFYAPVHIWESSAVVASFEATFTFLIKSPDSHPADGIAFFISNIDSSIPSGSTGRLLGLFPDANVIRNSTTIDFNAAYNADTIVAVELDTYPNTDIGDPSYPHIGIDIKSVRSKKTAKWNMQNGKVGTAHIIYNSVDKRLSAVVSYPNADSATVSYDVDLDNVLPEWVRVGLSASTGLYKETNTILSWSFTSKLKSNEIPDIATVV
Chain of Torsin-1A-interacting protein 1 (Homo sapiens) (Q5JTV8 whole entry, looked up): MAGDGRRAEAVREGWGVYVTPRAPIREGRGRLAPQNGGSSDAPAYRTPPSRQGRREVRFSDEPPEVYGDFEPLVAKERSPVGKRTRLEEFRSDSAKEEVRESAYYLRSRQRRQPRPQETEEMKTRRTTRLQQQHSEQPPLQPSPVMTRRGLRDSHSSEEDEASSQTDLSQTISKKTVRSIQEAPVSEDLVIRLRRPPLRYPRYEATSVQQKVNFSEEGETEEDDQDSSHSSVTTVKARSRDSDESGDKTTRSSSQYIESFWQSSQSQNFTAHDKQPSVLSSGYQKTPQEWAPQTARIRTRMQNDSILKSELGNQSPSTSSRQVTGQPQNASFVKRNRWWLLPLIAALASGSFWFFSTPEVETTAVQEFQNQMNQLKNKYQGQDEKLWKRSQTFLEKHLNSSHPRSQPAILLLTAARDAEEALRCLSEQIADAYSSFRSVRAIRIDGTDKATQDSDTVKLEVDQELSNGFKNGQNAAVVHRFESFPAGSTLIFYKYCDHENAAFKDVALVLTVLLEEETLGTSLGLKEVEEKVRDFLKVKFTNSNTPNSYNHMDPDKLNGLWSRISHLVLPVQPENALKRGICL
Chain of Left-right determination factor 2 (Homo sapiens) (O00292 whole entry, looked up): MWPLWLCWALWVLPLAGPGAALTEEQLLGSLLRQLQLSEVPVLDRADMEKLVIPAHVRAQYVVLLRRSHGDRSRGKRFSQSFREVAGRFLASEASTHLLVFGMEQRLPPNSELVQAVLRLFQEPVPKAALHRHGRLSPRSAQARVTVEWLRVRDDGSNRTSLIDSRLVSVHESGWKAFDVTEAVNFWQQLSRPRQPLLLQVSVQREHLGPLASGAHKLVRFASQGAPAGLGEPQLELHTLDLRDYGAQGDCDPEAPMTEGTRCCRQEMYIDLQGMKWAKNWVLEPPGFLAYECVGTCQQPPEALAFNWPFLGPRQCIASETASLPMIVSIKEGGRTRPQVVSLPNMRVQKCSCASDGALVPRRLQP

Turning to `CN(C)CCCC[C@@H]1NC(=O)[C@H]2C[C@@H](C(=O)NCCCCCN)[C@@H](c3cccc(OCCO)c3)N2C1=O`, the composite z-score in assay [1] is 0.474; in assay [3], 0.669; in assay [4], 2.22; in assay [5] it was 1.51; in assay [6], 0.233; in assay [7], 0.351. Further, the composite z-score was found to be 0.863 in assay [8]; 2.53 in [9]; 1.44 in [10]; 0.878 with Albumin (Bos taurus); 0.313 in assay [12]; 0.41 in assay [13]. The composite z-score turned out to be 0.746 in assay [14]; 1.75 in assay [15]; 1.12 in assay [16]; 1.19 in the assay on Sam68 (KHDRBS1); 0.402 in [17]; 1.12 in assay [18]. In assay [2], this compound showed a z-score of 0.0761. In addition, the composite Z-score in assay [11] is 0.522 (inactive).
Take `C#CCN1[C@H](/C=C/C2CC2)[C@H](Cc2ccccc2)OC(=O)[C@@H]1Cc1ccccc1`: the composite z-score in assay [1] is -0.306; in [3] it was 0.294; in assay [4], -0.707; in [5], -0.414; in assay [6], -0.164; in assay [7] it was -0.0066. Moreover, the composite z-score in [8] is -0.401; in assay [9], 0.0223; in [10], 0.106; with Albumin (Bos taurus) it was -0.159; in [12], -0.124; in [13], -0.0759. Also, the composite z-score in assay [14] came to 0.2; in assay [15] it was 0.24; in [16], 0.092; with Sam68 (KHDRBS1), 0.257; in [17] it was 0.509; in [18], 0.0816. In assay [2], this compound came in with a z-score of -2.87. Also, the composite Z-score in assay [11] was -0.95 (inactive).
As to `O=C1C2C=CC(C(O)c3ccc(F)cc3)N(Nc3ccc([N+](=O)[O-])cc3)C2C(=O)N1c1ccccc1` (stereo not given), the composite z-score in assay [1] was 0.883; in assay [3] it was -0.424; in [4] it was 1.76; in assay [5] it was 0.554; in [6] it was 0.155; in [7] it was 0.294. The composite z-score in assay [8] is 0.0676; in [9], 0.733; in assay [10], 1.76; with Albumin (Bos taurus), 0.877; in assay [12], 0.0749; in assay [13] it was -0.0852. Also, the composite z-score in [14] was found to be 0.795; in [15], 2.76; in assay [16] it was 0.569; in the assay on Sam68 (KHDRBS1) it was 1.31; in [17], 0.0095; in assay [18], 1.15. In assay [2], this compound returned a z-score of -1.03. The composite Z-score in assay [11] is 0.227 (inactive).
As to `CCOC(=O)C1=C[C@@H](C(C)C)N(S(=O)(=O)c2ccc(C)cc2)[C@H]1c1ccccc1F`, the composite z-score in assay [1] is 1.34; in [3], 0.605; in [4], 1.74; in [5], 0.0462; in assay [6] it was -0.001; in assay [7], 0.116. In addition, the composite z-score in assay [8] was 0.541; in [9], 1.08; in assay [10], 1.39; with Albumin (Bos taurus), 0.81; in [12], 0.0576; in assay [13], -0.0877. Moreover, the composite z-score in [14] was 0.62; in assay [15] it was 1.66; in assay [16] it was -0.144; in the assay with Sam68 (KHDRBS1), 1.31; in assay [17], -0.333; in [18], 1.17. In addition, the z-score in assay [2] was -2.04. Besides, the composite Z-score in assay [11] is 0.594 (inactive).
With `C=CCN1C(=O)[C@]2(Cc3ccccc3)N=C(c3ccc(OCCCO)cc3)O[C@@H]2c2ccccc21`, the composite z-score was 1.45 in [1]; 0.993 in assay [3]; 0.893 in assay [4]; -0.672 in [5]; -0.0519 in assay [6]; 0.531 in assay [7]. In addition, the composite z-score in [8] was -0.802; in [9] it was 0.251; in [10] it was 1.04; with Albumin (Bos taurus) it was -0.591; in assay [12] it was 0.143; in [13] it was -0.0029. Further, the composite z-score in assay [14] was 0.414; in assay [15], 2.79; in [16], -0.0869; in the assay with Sam68 (KHDRBS1), 1.3; in [17] it was 0.997; in assay [18], 0.911. The z-score in [2] was -1.84. The composite Z-score in assay [11] was -0.452 (inactive).
Regarding `C=C(CCCC)/C(=C/C[C@H](OC(=O)c1ccncc1)c1ccc(OCCO)cc1)c1cc(C(=O)OC)ccc1OC`, the composite z-score in assay [1] came to 1.09; in assay [3], 0.318; in [4] it was 0.226; in [5], 0.176; in assay [6], 0.0491; in assay [7] it was 0.216. The composite z-score was -0.158 in [8]; 1.26 in assay [9]; 0.378 in assay [10]; -0.0215 in the assay with Albumin (Bos taurus); 0.167 in assay [12]; -0.14 in [13]. Moreover, the composite z-score in assay [14] is 0.644; in [15], 0.774; in assay [16], 0.354; in the assay with Sam68 (KHDRBS1), 0.59; in assay [17] it was -0.257; in assay [18] it was 0.363. The z-score in assay [2] was -2.01. In addition, the composite Z-score in assay [11] was 0.219 (inactive).
